The text below walks through data of ChEMBL document CHEMBL4513216, “Probing the Open Global Health Chemical Diversity Library for Multistage-Active Starting Points for Next-Generation Antimalarials” (ACS Infect Dis, 2020).

SMILES strings stand for the structures. Screen size: about 69,000 compounds; about 8,600 (12%) showed an effect of 50% or more. The sample as a whole holds a higher share of strong results than the screen did.

The assay concerns Plasmodium berghei. As to the kind of experiment: Screen against P. berghei liver stage (PbLuc), transformed with Luciferase, at 10uM. The class given is functional, HepG2. Particulars: tested at 10 uM.
Turning to `COc1ccccc1C1CNCCN1C(C)=O` (stereo unspecified), the INHIBITION is given as 9.98%.

Consider `Cc1ccc(C(=O)NS(=O)(=O)c2ccccc2F)c(=O)[nH]1`, for which the INHIBITION worked out at 33.8%.

In the case of `CC(C)n1nc(CN2CCCCC2)c2c1CN(C(=O)c1ccno1)C2`, the INHIBITION came to 26.5%.

`CC(=O)N1CCC(NCc2cccnc2N(C)Cc2ccccc2)CC1`: the INHIBITION stood at 6.31%.

Take `Cc1ccccc1C(=O)N1C[C@@H]2C(CN(C)CCc3ccccn3)[C@@H]2C1` (stereo partly specified): the INHIBITION was found to be 55.4%.

Regarding `CCn1cc(CN(C)S(=O)(=O)c2ccc(Cl)cc2)cn1`, the INHIBITION was -64.7%.

`Cc1cc(C)c2cc(CNCc3ccco3)c3nn(C)c(=O)n3c2c1`: the INHIBITION worked out at 60.4%.

Take `O=C1CC2(CCCC2)CC(=O)N1CCn1cnnc1`: the INHIBITION came out at -28.9%.

`CN(C)C(=O)[C@@H]1CC[C@@H]2[C@@H](CCN2Cc2nccs2)O1`: the INHIBITION is -22.1%.

As for `COCc1ccc(CNCc2c(C)nn(C)c2N(C)C)cc1`, the INHIBITION was determined as 33.7%.

As to `Cc1nn(C)c(Cl)c1CNCc1cccnc1N1CCOCC1`, the INHIBITION worked out at 41.8%.

`Clc1ccc(C2(NCc3noc(C4CC4)n3)CCC2)cc1`: the INHIBITION stood at 8.18%.

In the case of `CC(C)c1cc(C(=O)N2CCC3(CCc4ccccc4C(=O)N3)C2)on1` (stereo unspecified), the INHIBITION is listed as 22.45%.

For `OCCN1CCN(Cc2coc(-c3ccc(Cl)cc3)n2)CC1`, the INHIBITION turned out to be 11.6%.

Turning to `CCOCCCNC(=O)CN(c1ccc(F)c(F)c1)S(C)(=O)=O`, the INHIBITION was determined as 43.3%.

For `Cc1ncc(C(=O)N2CCC(C(=O)NC3CCCC3)C2)c(C)n1` (stereo unspecified), the INHIBITION amounted to 19.3%.

Regarding `CC1CCN(Cn2nc(-c3ccc(F)cc3)oc2=O)CC1`, the INHIBITION is on record as 9.25%.

Turning to `Cc1cc(CN2CCN(CC(O)c3ccc(C)c(C)c3)CC2)no1` (stereo unspecified), the INHIBITION was determined as 62.6%.

For `Cc1nc(C)n(CC2CCCN(c3ncnc4c3CCC4)C2)n1` (stereo unspecified), the INHIBITION amounted to 80.8%.

For the molecule `CNC(=O)CCOC(=O)c1cccc(-n2ccc(C(F)(F)F)n2)c1`, the INHIBITION came out at 24.8%.

Consider `Cc1ccc2nc(C3CCCN(CC(C)C)C3)nc(O)c2c1` (stereo unspecified), for which the INHIBITION was 13.5%.

Take `Cc1nc(C)n(CC2CCCN2Cc2coc(-c3cccs3)n2)n1` (stereo unspecified): the INHIBITION was 22.6%.

With `Cc1cnn(CCNCC(=O)Nc2ccc(Br)cn2)c1`, the INHIBITION is given as -37.7%.

In the case of `Cc1nc(CN2CCN(C(=O)c3scnc3C)CC2)cs1`, the INHIBITION stood at -17.1%.

`COC(=O)c1sccc1NC(=O)C1CCCN1C(=O)c1ccco1` (stereo unspecified): the INHIBITION is -62.2%.

Turning to `Cc1nn(C)c(C)c1-c1cnc(CC2CCNCC2)cn1`, the INHIBITION is recorded as 21.1%.

With `Cc1nnc(CNC(=O)CC2CCc3ccccc32)o1` (stereo unspecified), the INHIBITION was 13%.

`CCC(CC)NC(=O)c1cccnc1-n1cccn1`: the INHIBITION stood at 55.9%.

With `COc1ccc(CN(C)C2CSCCSC2)c2cccnc12`, the INHIBITION was determined as 57.4%.

With `COCc1noc(-c2ccc(N3CCCC3c3nccs3)nc2)n1` (stereo unspecified), the INHIBITION is 43%.

Consider `Cc1cc2ccccc2n1CCC(=O)NCCCc1nnc(N)s1`, for which the INHIBITION is recorded as 0.426%.

As to `N#Cc1cccc(OCCN2CCOC(Cn3cccn3)C2)c1` (stereo unspecified), the INHIBITION stood at 0.411%.

As to `c1c2c(nn1CC1CC1)C(CNC1CCOCC1)OCC2` (stereo unspecified), the INHIBITION is recorded as 15.3%.

For the molecule `Cc1cc(CN(Cc2ccccc2)CC(O)c2cccs2)on1` (stereo unspecified), the INHIBITION is reported as 30.3%.

Take `Cc1nc(-c2ccc(S(=O)(=O)N3CCCCC3)cc2)co1`: the INHIBITION is recorded as 6.09%.

Consider `Cc1ccc(CN2CCN(c3ccc(F)cn3)CC2=O)cc1C`, for which the INHIBITION is 11.2%.

On to `COCCCc1nc(-c2ccc(S(=O)(=O)N3CCCC3)cc2)cs1`, for which the INHIBITION is recorded as 61%.

In the case of `CC(C)N1CCCN(c2nc(-c3cccnc3)nc3c2cnn3C)CC1`, the INHIBITION was determined as 86.6%.

Consider `Cc1noc(Cl)c1CC(=O)N1CCC(Nc2cccnn2)CC1`, for which the INHIBITION is on record as 18.04%.

As to `Cc1c(CN2CCc3[nH]cnc3C2C2CC2)[nH]c2ccc(F)cc12` (stereo unspecified), the INHIBITION is 65.7%.

`COc1cccc(N2CCC(CNC(=O)NCc3ccco3)C2)c1` (stereo unspecified): the INHIBITION came to -51%.

`CC(CCc1ccccc1)N1CCC(C(=O)Nc2ccccn2)CC1` (stereo unspecified): the INHIBITION is -6.46%.

In the case of `CN(CC(=O)N1CCCC1c1cnn(C)c1)Cc1ccccc1` (stereo unspecified), the INHIBITION was -25.8%.

As to `O=C(NCC1CC1)c1nc2c(o1)CN(CC1CC1)C2`, the INHIBITION is -48.4%.

With `CCC1=NN2C(=N)C(=Cc3cccn3-c3ccc(Cl)cc3)C(=O)N=C2S1`, the INHIBITION is 76.7%.

Take `Cc1cc2ccccc2n1CCC(=O)N1CCN(C)CC1C(N)=O` (stereo unspecified): the INHIBITION is reported as 34.9%.

On to `O=C(N1CCCC1)C1(Cc2ccc(-c3cccs3)cc2)CCNC1` (stereo unspecified), for which the INHIBITION is on record as 50.9%.

As for `CC(C)N1C(=O)C[C@H]2[C@@H]1CCN2C(=O)c1ccco1`, the INHIBITION is 53.9%.

`NC(=O)COc1ccc(C2NC(=O)CN2Cc2ccc(Br)cc2)cc1` (stereo unspecified): the INHIBITION is given as 15.9%.

With `COCc1cc(O)nc(C2CCCN(Cc3cccc(Cl)c3Cl)C2)n1` (stereo unspecified), the INHIBITION stood at 17.4%.

For `CC(C(=O)NCc1ccc(N2CCCCCC2)nc1)S(C)(=O)=O` (stereo unspecified), the INHIBITION is recorded as -12.2%.

With `Cc1cnn(C2CCCN(C(=O)Cc3n[nH]c4ccccc34)C2)c1` (stereo unspecified), the INHIBITION amounted to 33.7%.

Consider `COc1ccccc1C1=NOC(CC2(C(=O)NCCO)CCOCC2)C1` (stereo unspecified), for which the INHIBITION is 8.72%.

In the case of `CS(=O)(=O)CCCN1CCSCC1c1ccc(Cl)cc1` (stereo unspecified), the INHIBITION was 31.9%.

As for `O=C(c1ccc(C2CCCO2)s1)N1CCN(c2ccccc2F)CC1` (stereo unspecified), the INHIBITION was 80.1%.

On to `O=C(NCCCn1cccn1)c1nnc2ccccc2n1`, for which the INHIBITION is reported as 37.9%.

As to `Cc1noc(C)c1CN1C[C@@H]2CCCO[C@@H]2[C@H](Nc2ccccn2)C1`, the INHIBITION was 16.4%.

Take `Cc1ccc(NC2CCN(C(=O)c3ccc(F)cc3Cl)CC2)nn1`: the INHIBITION was 56.4%.

On to `c1ccc(-n2cc(CNCC3CCCN3c3cccnn3)cn2)cc1` (stereo unspecified), for which the INHIBITION was found to be 41.5%.

Regarding `CCN(CC1CCCO1)S(=O)(=O)c1cc(NC(C)=O)ccc1C` (stereo unspecified), the INHIBITION is listed as 47.7%.

Turning to `COCCOCC(=O)N1CCc2cc(Cl)cc(Cl)c2C1`, the INHIBITION was 1.86%.

Turning to `c1cncc(CN2CCc3ncnc(C4CCOC4)c3CC2)c1` (stereo unspecified), the INHIBITION was 30.7%.

In the case of `COCCN1C[C@@H]2CC[C@H]1CN(Cc1cc(=O)c3cc(C)ccc3[nH]1)C2`, the INHIBITION amounted to -23.5%.

For the molecule `CCS(=O)(=O)Nc1cnn(Cc2cccc(C)c2)c1`, the INHIBITION is -2.64%.

On to `Cc1cc(C)n(CCC(=O)N2CCCC(c3cc(C(N)=O)[nH]n3)C2)n1` (stereo unspecified), for which the INHIBITION is on record as 16.8%.

`COCCN(Cc1sccc1C)c1nc(C)nc2sccc12`: the INHIBITION came out at 14.6%.

As for `O=C(CSc1ccccc1F)NS(=O)(=O)c1ccc2c(c1)OCCO2`, the INHIBITION is 40.9%.

On to `CC(NC(=O)c1cc2n(n1)CCCN(C(C)C)C2)c1cn2ccsc2n1` (stereo unspecified), for which the INHIBITION is listed as -59.5%.

Turning to `CCN(CC)S(=O)(=O)c1cc(NC(=O)CCc2cscn2)ccc1C`, the INHIBITION worked out at 28.9%.

For the molecule `O=C(O)[C@@H]1CCCN1c1nccc(Nc2ccccc2)n1`, the INHIBITION is given as 0.618%.

With `Cc1cc(NCCO)nc(N2CCC(Cc3ccccc3)CC2)c1C#N`, the INHIBITION was 29.1%.
